PubChem BioAssay (NCATS)
Records with an inconclusive call do not appear. A number with no mark means an inactive call. Active and inactive are the calls of the source. Calls come from the whole dose curve; as a rule, active = well fitted inhibition curve with a large enough effect; inconclusive = small, poorly fitted or top-dose-only effect; inactive = no such curve, though single readings can be large or run the other way.

Target: N-terminal Xaa-Pro-Lys N-methyltransferase 1 (Homo sapiens) (UniProt Q9BV86)
Assay: qHTS Assay for Inhibitors of N-terminal methyltransferase 1 (NTMT1): LOPAC validation of the NTMT1 SAHH-coupled ThioGlo3 Assay (AID 1347143);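 note: SAH from peptide methylation measured as thiol fluorescence via SAHH coupling and ThioGlo3; nearly all actives have a fitted effect of over 70% in size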
Settings: recombinant NTMT1, SAHH-coupled ThioGlo3 fluorescence; series mostly up to 114 µM; activity change, negative = inhibition: at the top concentration
How it was run: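 Recombinant human NTMT1 (125nM) was pre-incubated 1 min at room temperature with compounds over a concentration range, then a mix of 100uM SAM, 10uM SAHH and 15uM ThioGlo3 (concentrations in added reagent) was added. ThioGlo3 fluorescence (ex 340/em 450nm) after 30 min was normalized to the initial reading.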
% is set by controls: 0 for no effect and ±100 for the full control effect; potency is the fitted concentration of half-maximal effect.

N-terminal Xaa-Pro-Lys N-methyltransferase 1 (Homo sapiens), sequence (Q9BV86 whole entry, looked up): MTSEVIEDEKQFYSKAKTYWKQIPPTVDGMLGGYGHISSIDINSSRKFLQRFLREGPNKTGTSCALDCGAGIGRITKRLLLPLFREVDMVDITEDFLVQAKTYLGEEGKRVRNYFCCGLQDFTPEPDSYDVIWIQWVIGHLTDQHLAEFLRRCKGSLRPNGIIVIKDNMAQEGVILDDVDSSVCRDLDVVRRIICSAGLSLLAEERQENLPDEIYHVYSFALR

Compound | activity change, negative = inhibition [%] | Potency
CCN(CC)CCNC(=O)c1ccc(NC(C)=O)cc1 | -8.94 | 
CN(C)C(=O)Oc1ccc[n+](C)c1 | -15.8 | 
Cc1nnc(SCC2=C(C(=O)O)N3C(=O)[C@@H](NC(=O)Cn4cnnn4)[C@H]3SC2)s1 |  | 50.1 µM (active)
COC(=O)[C@H]1[C@H]2C[C@@H]3c4[nH]c5cc(OC)ccc5c4CCN3C[C@H]2C[C@@H](OC(=O)c2cc(OC)c(OC)c(OC)c2)[C@@H]1OC |  | 56.2 µM (active)
COc1ccc([C@@H]2Sc3ccccc3N(CCN(C)C)C(=O)[C@@H]2OC(C)=O)cc1 | -3.9 | 
CC(C)NNC(=O)c1ccncc1 | -25.9 | 
COc1ccc(CCN(C)CCCC(C#N)(c2cc(OC)c(OC)c(OC)c2)C(C)C)cc1OC (stereo not given) | -15.9 | 
CC(C)(C)c1ccc(C(=O)CCCN2CCC(OC(c3ccccc3)c3ccccc3)CC2)cc1 | 14.7 | 
NC(=O)c1ncn([C@@H]2O[C@H](CO)[C@@H](O)[C@H]2O)c1O | 35.2 | 
CC(C)[N+](C)(CCOC(=O)C1c2ccccc2Oc2ccccc21)C(C)C | -18.4 | 
Brc1c(NC2=NCCN2)ccc2nccnc12 |  | 50.1 µM (active)
O=c1[nH]c(=O)n([C@H]2C[C@H](O)[C@@H](CO)O2)cc1Br | -0.766 | 
CN1CCN(C2=Nc3ccccc3Oc3ccc(Cl)cc32)CC1 | -27.5 | 
CN1C(=O)CC[C@H]1c1cccnc1 | 66.2 | 
COC(=O)C1=C(C)NC(C)=C(C(=O)OCCN(C)Cc2ccccc2)C1c1cccc([N+](=O)[O-])c1 (stereo not given) | -20.2 | 
CCCN(CCC)CCc1cccc2c1CC(=O)N2 | -10.4 | 
Cc1nc2sccn2c(=O)c1CCN1CCC(=C(c2ccc(F)cc2)c2ccc(F)cc2)CC1 | -21.4 | 
CC(C(=O)O)c1ccc(CC2CCCC2=O)cc1 (stereo not given) | -12.7 | 

Compound | activity change, negative = inhibition [%] | Potency
NC(Cc1ccc(Cl)cc1)C(=O)O (stereo not given) | -16.2 | 
N[C@@H](COP(=O)(O)O)C(=O)O | -13.4 | 
CCCN1C[C@H](CSC)C[C@@H]2c3cccc4[nH]cc(c34)C[C@H]21 | -21.9 | 
C(=C\c1ccccc1)/CN1CCN(C(c2ccccc2)c2ccccc2)CC1 | -6.07 | 
O=C1NCN(c2ccccc2)C12CCN(CCCC(c1ccc(F)cc1)c1ccc(F)cc1)CC2 | -15.9 | 
CN(C(=O)CCCOc1ccc2[nH]c(=O)ccc2c1)C1CCCCC1 |  | 79.4 µM (active)
O=C(CCCN1CCC(O)(c2cccc(C(F)(F)F)c2)CC1)c1ccc(F)cc1 | -18.2 | 
C=CCc1ccccc1OCC(O)CNC(C)C (stereo not given) | -19 | 
NS(=O)(=O)c1cc2c(cc1Cl)NC(C1CC3C=CC1C3)NS2(=O)=O (stereo not given) | 14.3 | 
Cc1ccc(Cl)c(Nc2ccccc2C(=O)O)c1Cl | -0.602 | 
CCN(CC)CC(=O)Nc1c(C)cccc1C | -14 | 
OC(CCN1CCCCC1)(c1ccccc1)C1CCCCC1 (stereo not given) | -12.7 | 
CCOC(=O)C1=C(C)NC(C)=C(C(=O)OC)C1c1cccc([N+](=O)[O-])c1 (stereo not given) | -20.6 | 
NC(=O)N1c2ccccc2C=Cc2ccccc21 | -6.04 | 
CC(=O)Oc1cc(C(C)C)c(OCCN(C)C)cc1C | -11.9 | 
O=C(O)CN(CCN(CC(=O)O)CC(=O)O)CCN(CC(=O)O)CC(=O)O | -5.85 | 
CCOC(=O)c1cnc2c(cnn2CC)c1NN=C(C)C |  | 56.2 µM (active)
